D3 antag = qHTS of D3 Dopamine Receptor Antagonist: qHTS. AID 652054, 2013. 360,000 tested, 2.5% active. D(3) dopamine receptor (Homo sapiens), P35462. max response, negative = inhibition, %. D3R cells, DiscoveRx beta-arrestin luminescence, antagonist mode; active compounds read low; in the data active = max response below about -50%; inconclusive = no clear call, values can overlap the other calls; note: % is set by controls: 0 for no effect and ±100 for the full control effect
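Cells expressing the human receptor were seeded at 1500 cells/well, incubated overnight at 37 degrees C in 5% CO2, then exposed to library compounds with dopamine controls for 90 minutes at 37 degrees C before luminescent detection.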
D1 antagonist = Antagonist of Human D 1 Dopamine Receptor: qHTS | activity change, negative = inhibition, % at 10 µM | 360,000 tested, 3.2% active | HEK293 TREx D1 cells, calcium flux, dopamine EC80; active compounds read low; in the data active = activity change below about -30%; note: % is set by controls: 0 for no effect and ±100 for the full control effect
Target sequence (P21728 whole entry, looked up): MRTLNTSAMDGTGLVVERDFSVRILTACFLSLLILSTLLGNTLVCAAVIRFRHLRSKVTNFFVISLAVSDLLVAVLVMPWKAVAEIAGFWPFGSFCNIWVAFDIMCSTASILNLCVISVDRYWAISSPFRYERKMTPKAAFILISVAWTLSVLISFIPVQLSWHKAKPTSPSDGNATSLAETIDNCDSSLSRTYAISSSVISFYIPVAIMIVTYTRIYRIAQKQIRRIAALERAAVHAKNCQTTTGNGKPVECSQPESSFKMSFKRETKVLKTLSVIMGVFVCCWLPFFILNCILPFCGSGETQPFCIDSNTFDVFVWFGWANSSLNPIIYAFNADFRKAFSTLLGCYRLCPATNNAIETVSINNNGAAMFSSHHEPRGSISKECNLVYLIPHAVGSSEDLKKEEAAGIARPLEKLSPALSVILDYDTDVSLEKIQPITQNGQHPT
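Allosteric or orthosteric antagonism assessed as attenuation of the calcium response to EC80 dopamine, added 180 s after compound, in induced HEK293 Trex D1 cells loaded with no-wash calcium dye.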
D1 agonist = Allosteric Agonists of the Human D1 Dopamine Receptor: qHTS; D(1A) dopamine receptor (Homo sapiens), P21728; HEK293 T-REx D1 cells, calcium flux, agonist mode; activation, % at 2 µM; 360,000 tested, 1% active; AID 504660, 2011; in the data active = activation above about 30%; note: 0% is about no effect
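Tetracycline-induced HEK293 TREx D1 cells, force-coupled to calcium signalling, were dye-loaded with a no-wash calcium kit. Compound was pin-added after a 10 s baseline. Fluorescence was read kinetically at 1 cycle/s for 180 s, with calcium rises flagged as agonism.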
D3 ag = qHTS of D3 Dopamine Receptor Agonist: qHTS | 410,000 tested, 0.58% active | D3R DiscoveRx beta-arrestin cells, luminescence, 90 min | AID 652048, 2013 | max activation, %; in the data active = max activation above about 30%; note: 0% is about no effect
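Agonist mode: compounds and dopamine controls were applied to plated cells for 90 min at 37 degrees C after an overnight attachment at 1500 cells/well. Luminescent read-out followed 30 - 60 minutes at room temperature with DiscoveRx detection reagent.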
D1 PAM = Potentiators of Human D1 Dopamine Receptor: qHTS; AID 504651, 2011; HEK293 TREx D1 cells, calcium flux, dopamine EC20 potentiation; 360,000 tested, 0.036% active; D(1A) dopamine receptor (Homo sapiens), P21728; potentiation, % at 10 µM; in the data active = potentiation above about 30%; note: 0% is about no effect
Numbers without * were called inactive; ? = inconclusive; · = no result shown. Sampled rows, rich in hits. Any-hit rate of the full collection: about 6%.

SMILES	D3 antag	D1 antagonist	D1 agonist	D3 ag	D1 PAM
Cn1c(-c2ccc(F)cc2)cnc1NCc1ccc(C#N)cc1	-73.0*	-0.6	13.0	-0.8	-6.9
CC1CCN(CC(=O)Nc2cccc([N+](=O)[O-])c2)CC1	-58.1*	-1.0	-0.4	-57.7	-0.8
CCOC(=O)CC1(NC(=O)c2cc(COc3cccc(OC)c3)on2)CCCCC1	53.8	-4.7	19.6	0.1	-8.9
O=C(O)c1ccccc1C(=O)N1CC=C(c2ccccc2)CC1	-14.5	-39.0*	2.2	-11.1	-3.3
CC(C)C(=O)OCC(=O)[C@@]12O[C@H](C3CCCCC3)O[C@@H]1C[C@H]1[C@@H]3CCC4=CC(=O)C=C[C@]4(C)[C@H]3[C@@H](O)C[C@@]12C	·	·	·	5.5	·
O=C(c1ccco1)N1CCC2CC1c1c(Cl)cccc12 (stereo not drawn)	-21.6	·	·	-2.3	·
COc1ccc(C(CNC(=O)c2cc(=O)[nH]c3ccccc23)N2CCCC2)cc1 (stereo not drawn)	5.8	-37.5*	4.7	-4.3	-7.0
CCOC(=O)N1CCC(NC(=O)c2cc(COc3ccc(F)cc3Cl)on2)CC1	25.5	-11.8	11.3	0.9	-2.6
COc1cccc(C(=O)NC23CC4CC(CC(C4)C2)C3)c1	0.6	-2.7	-0.5	-2.2	3.3
Cc1ccc(-c2nc(N)sc2CC(=O)OCC(=O)NCC2CCCO2)cc1 (stereo not drawn)	-10.4	-41.9*	0.4	2.2	-6.8
Cc1ccc(NC(=O)CSc2nccn2Cc2ccco2)cc1Cl	·	2.8	4.1	-12.5	-5.4
CCCc1nnc(NC(=O)c2cc3ccccc3oc2=O)s1	0.0	-10.9	-0.6	0.5	1.0
CCc1ccccc1N(CC)C(=O)C(=O)Nc1ccc2nc3n(c(=O)c2c1)CCCCC3	·	-3.5	-0.9	4.7	-1.2
O=C(COCc1ccccc1)N[C@@H](Cc1ccc(O)cc1)C(=O)O	30.0	-35.6*	-2.6	10.1	-3.0
CCn1cc(C(=O)N2CCN(c3cc(Cl)ccc3C)CC2)c(=O)c2cc(S(=O)(=O)N3CCOCC3)ccc21	·	-6.0	1.4	-19.7	-2.9
CC(C)c1ccccc1OCC(=O)N(C)CC(=O)Nc1ccc(F)cc1	-58.1*	-14.2	8.1	-36.1	-3.1
Cc1cc(C(=O)N/N=C/c2ccc(-c3cccc(Cl)c3)o2)n[nH]1	-61.3*	19.0	66.2*	-1.1	0.5
O=C(/C=C/c1ccccc1[N+](=O)[O-])N1CCN(c2ccccc2F)CC1	3.3	-67.9*	0.6	2.5	-13.2
CC(C)NC(=O)C1(C)CCN1C(=O)c1ccccc1F (stereo not drawn)	-29.4	·	·	0.1	·
O=S(=O)(N1CCCCC1)N1CCN(CC(O)COc2ccc3cc(Br)ccc3c2)CC1 (stereo not drawn)	-0.8	5.1	3.4	-24.5	-2.7
C[C@]12CCC(=O)CC1CCC1C2CC[C@@]2(C)C1CC[C@@]21CCO1 (stereo partly drawn)	-19.5	0.1	3.0	6.5	-4.5
Cc1cc(C)c(C)c(S(=O)(=O)N2CCC(C(=O)Nc3ccncc3)CC2)c1C	16.4	-4.5	10.2	3.2	-0.1
C/C=C/c1ccc(OCCCCN2CCN(CC)CC2)c(OC)c1	-29.9	-32.7*	-0.2	-12.3	-3.3
CC(C)CN(c1ccccc1)S(=O)(=O)c1nnc(NC(=O)C(C)C)s1	28.8	-40.6*	3.2	-2.6	-3.9
Cc1oc2ncn(C)c(=O)c2c1C(=O)NCc1ccc(Cl)cc1	·	9.4	1.2	5.9	1.5
SMILES	D3 antag	D1 antagonist	D1 agonist	D3 ag	D1 PAM
CC1(C2CCC3C4CCC5CC6(CCC5(C)C4C(=O)CC32C)OCCO6)OCCO1 (stereo not drawn)	3.0	·	·	-10.2	·
CCC(c1nnc(SCC(=O)N2CC(=O)Nc3ccccc32)n1Cc1ccccc1)N(C)C (stereo not drawn)	0.0	1.2	1.3	-4.4	-6.7
COc1cccc(C(c2nnnn2CC2CCCO2)N2CCN(C(=O)c3ccco3)CC2)c1OC (stereo not drawn)	0.0	-38.1*	5.9	-19.6	-0.9
O=C(Nc1ccc(CN2CCOCC2)cc1)c1ccco1	6.8	-35.4*	2.1	-10.3	-3.6
Cc1ccc(C)c(OCC(=O)N(Cc2ccccc2)c2c(N)n(Cc3ccccc3)c(=O)[nH]c2=O)c1	-24.4	·	·	-3.3	·
O=C(Nc1ccc(CN2CCS(=O)(=O)CC2)cc1)c1ccc(C(F)(F)F)cc1	17.3	-46.3*	14.1	22.9	-12.8
c1ccc(CN2CCC(Nc3nc(-c4ccccc4)nc4ccccc34)CC2)cc1	-1.7	-0.7	6.8	-10.8	-2.5
CCc1c(C(=O)NNC(=S)NCCc2ccccc2)csc1C	-65.5*	-3.0	13.2	-26.3	-4.2
S=C(Nc1ccc(Nc2ccccc2)cc1)NN1CCOCC1	-3.5	6.8	2.4	-4.0	0.0
COc1ccc(N(CC(=O)N/N=C/c2cccnc2)S(=O)(=O)c2ccc(C)cc2)cc1OC	1.2	-52.2*	2.8	3.4	-4.9
OC(COCc1cccs1)CN1CCN(c2ccccc2Cl)CC1 (stereo not drawn)	-69.2*	-3.7	4.1	-17.7	-6.2
COc1ccc(Cl)cc1C(=O)NCC(c1ccc(N(C)C)cc1)N1CCCC1 (stereo not drawn)	·	-6.0	34.0*	-16.1	1.9
O=C(Nc1ccc2ccccc2c1)C(c1ccccc1)C1CCCC1 (stereo not drawn)	27.4	-23.2	3.8	3.1	-9.6
Cc1ccc(NC(=S)C2=C(O)c3sccc3N(C)S2(=O)=O)cc1	-87.5*	·	-2.4	4.4	-2.5
C[C@H]1CN([C@@H](C)CO)C(=O)CCCn2cc(nn2)CO[C@@H]1CN(C)S(=O)(=O)c1ccc(Cl)cc1	-5.7	·	·	-2.2	·
COc1ccc(OCCCN2CCc3ccccc3C2)cc1	-109.3*	-8.0	1.9	-19.0	-10.1
O=C(CSc1ccc2nnc(CCNS(=O)(=O)c3ccccc3)n2n1)Nc1ccccc1C(F)(F)F	·	-5.6	1.0	4.6	-4.0
C=CCNC(=O)COc1cc(C)ccc1C	-19.1	-6.9	1.4	-1.8	-0.9
CN(C)C1CCN(C(=O)c2cccc(OC3CCN(S(=O)(=O)N(C)C)CC3)c2)C1 (stereo not drawn)	3.7	-5.4	2.6	1.1	-1.5
Cc1cccc(Nc2nc(C#N)nc(NC3CCCC3)n2)c1	·	-8.0	11.1	·	-4.1
Cc1ccc(NC(=O)c2oc3ccc(S(=O)(=O)N4CCOCC4)cc3c2C)c(C)c1	55.6	3.6	6.6	7.4	0.5
Cc1nn(Cc2cccc(C(=O)NN)c2)c(C)c1Cl	-24.3	7.1	2.1	2.3	-5.3
C=CCn1c(COc2ccccc2F)nnc1SCC(=O)c1c[nH]c2ccccc12	1.1	-34.9*	4.7	-13.2	-5.0
CCN1C(=O)[C@H]2[C@@H](c3ccc(C)cc3)N3C(=O)N(c4ccc(OC)cc4)C(=O)[C@@]3(CC)[C@H]2C1=O	0.1	5.0	-0.1	45.5*	-4.5
COc1ccc(S(=O)(=O)NC(N)=NCCc2ccccc2OC)cc1	-2.1	-52.6*	1.9	5.9	-6.2
CCOc1ccc(C(=O)Nc2ccc3nc(SCC(=O)N(C)c4ccccc4)sc3c2)cc1	·	-26.4	2.4	3.3	2.2

High-throughput results deposited in PubChem by National Center for Advancing Translational Sciences (NCATS).
